This is a sample that favours compounds with a hit; in the whole collection about 2.7% have one here.
Integrin act MD – activates integrin-mediated alleviation for muscular dystrophy; alpha7betagal myoblasts, beta-gal FDG fluorescence, 48 h; Potency, µM (top dose mostly 38.3 µM), without a hit: at the highest dose activation, usual class: activators; actives 0.064% (n = 350,000); AID 624291;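 further: 100% = response of the positive control SU9516; nearly all actives have a fitted effect of over 60% in size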
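alpha7betagal+/- myoblasts (passage 13, 250/well) treated 48 h at 37C with compounds at 1:260 dilution of DMSO stock. Lysed, then beta-galactosidase activity read as FDG fluorescence (ex 480/em 540) after 30 min, with pre-read for autofluorescence.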
GLP-1R inv ag – acts as inverse agonist at human GLP-1 receptor; P43220; HEK293 GLP-1R CRE-luciferase, luminescence, 24 h; GLP-1R form is constitutively active; Potency, µM (doses to about 38.3 µM), inactives show at the top dose activity change, negative = inhibition, most hits filed as inhibitors; actives 1.6% (n = 410,000); AID 624417; further: on the % scale 0 is the no-effect control and ±100 the full control effect; nearly all actives have a fitted effect of over 55% in size
Target sequence (P43220 whole entry, looked up): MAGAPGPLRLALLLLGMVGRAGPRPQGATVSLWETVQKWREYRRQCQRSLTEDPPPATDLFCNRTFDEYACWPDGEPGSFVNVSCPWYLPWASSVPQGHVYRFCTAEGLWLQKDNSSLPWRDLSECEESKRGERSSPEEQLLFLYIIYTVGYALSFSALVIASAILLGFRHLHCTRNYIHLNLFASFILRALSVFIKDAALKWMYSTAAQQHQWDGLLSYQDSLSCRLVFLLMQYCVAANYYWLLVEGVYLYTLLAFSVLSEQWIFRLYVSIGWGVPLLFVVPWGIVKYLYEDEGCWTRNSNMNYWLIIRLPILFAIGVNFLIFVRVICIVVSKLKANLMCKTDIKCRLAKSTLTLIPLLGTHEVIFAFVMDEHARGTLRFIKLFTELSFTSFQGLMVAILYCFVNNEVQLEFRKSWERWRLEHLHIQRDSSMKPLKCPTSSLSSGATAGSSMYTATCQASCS
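Luminescence readout: a drop in cAMP-driven luciferase signal flags inverse agonism at a constitutively active GLP-1R stably expressed in HEK293. Compound exposure lasted 24 hr at 37 deg C, 5% CO2.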
GLP-1R agonist – activates the human GLP-1 receptor. P43220. HEK293 GLP-1R CRE-luciferase, luminescence, 4-6 h; cells express a hypersensitive GLP-1R form. Potency, µM (highest dose often 45.6 µM), inactives show top-dose activation, usual class: activators. actives 0.007% (n = 380,000). AID 624172; further: % of control where 0% means no effect
GLP1R cytotox – cytotoxicity in counter-screen for GLP-1R inverse agonists. HEK293 cAMP-luciferase reporter cells, luminescence, 24 h. actives 0.13% (n = 410,000). Potency, µM (doses to about 38.3 µM), inactives show at the highest dose activity change, negative = inhibition, usual class: inhibitors;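 further: loss of luciferase light is scored as toxicity; on the % scale 0 is the no-effect control and ±100 the full control effect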
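1536-well qHTS counterscreen of the MLSMR; 200 cells/uL, 12 h pre-incubation, 23 nL cpd, 24 h at 37 deg C 5% CO2, luciferase detection reagent, 12 min RT, luminescence. Inhibition = undesired.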
BRCA1 expr up – activators of BRCA1 expression | MCF7-BRCA1-FFLuc reporter, luminescence, 48 h; response scale: scaled: vehicle 0%, 10 µM genistein 100% | AID 624202 | actives 1.1% (n = 380,000) | Potency, µM (doses to about 46.1 µM), without a hit: at the highest dose activation, hits mostly activators; further: nearly all actives have a fitted effect of over 80% in size
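Luminescence from a BRCA1-driven firefly luciferase in MCF7 cells was read after 48 h compound exposure at 37 C. Data normalized against DMSO and a 10microM genistein activation control, then curve-fitted across the titration.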
* marks the source's active call; other numbers are inactive results; i = inactive; ? = inconclusive; . = not tested or not shown. The call rests on the fitted dose curve; in most records, active means well fitted curve in the direction sought with a large enough effect; inconclusive means small, poorly fitted or top-dose-only effect, or another doubt; inactive means no such curve, though single readings can be large; an effect the other way counts as inactive or inconclusive. Potency means the concentration at half of the fitted maximal effect.

SMILES | Integrin act MD | GLP-1R inv ag | GLP-1R agonist | GLP1R cytotox | BRCA1 expr up
O=c1c(-c2ccc(F)cc2)coc2cc(O)ccc12 | 6% | 58% | -6% | 3% | 11µM*
CCOc1ccc(OCc2ccc(C(=O)Nc3ccc(Cl)cn3)o2)cc1 | -5% | ? | -1% | 0% | ?
COc1ccc(N2CCN(C(=O)c3ccc(CS(=O)c4cccc(Cl)c4)o3)CC2)cc1 (stereo not given) | -22% | ? | -1% | -12% | -41%
Cc1cccc(C)c1Nc1sc(C(=O)c2ccccc2)c(N)c1C(=O)Nc1ccc(F)cc1 | . | 11µM* | . | -22% | .
Cc1ccc(NC(=O)c2ccc(NC(=O)N3CCSc4nc(C)cc(C)c43)cc2)c(Cl)c1 | . | 12% | . | 22% | .
Cc1ccc(-n2ncc3c(NCCCOC(C)C)ncnc32)c(C)c1 | -12% | 2.5µM* | 1% | 13% | -6%
COc1ccccc1NC(=O)CSc1nc2ccccc2cc1Cc1ccccc1 | 10% | 10µM* | 1% | 4% | 0%
Nc1ccc(-c2nnc(-c3ccc(N)cc3)o2)cc1 | 31% | 68% | 5% | -10% | 5.6µM*
O=C(Nc1ccc(Cl)c(Cl)c1)Nc1nccs1 | -18% | 3.2µM* | -5% | 4% | -17%
O=C(Nc1ccon1)c1ccc(N2CCCCC2)c([N+](=O)[O-])c1 | 8% | 9% | 11% | 1% | 13µM*
COc1ccc(S(=O)(=O)n2nc(-c3ccco3)nc2NCc2ccc(N(C)C)cc2)cc1 | . | -7% | . | 12% | .
COc1cc(/C=C/c2ccc3cccc(O)c3n2)ccc1O | -59% | ? | -8% | 43% | 11µM*
Cc1cc(C)c(Cn2c(CCNC(=O)c3ccco3)nc3ccccc32)c(C)c1 | . | ? | . | 0% | .
Cn1cc(CN2CCC(n3nccc3NC(=O)c3ccccc3Cl)CC2)c2ccccc21 | -56% | ? | 1% | ? | -61%
Cc1ccc2c(=O)cc(C(=O)N(Cc3ccc(C(C)(C)C)cc3)C3CCS(=O)(=O)C3)oc2c1 (stereo not given) | . | 9% | . | 0% | .
CC1C(=O)N(Cc2cn(Cc3ccco3)nn2)CCS(=O)(=O)N1Cc1ccc(-c2ccc(Cl)cc2)cc1 (stereo not given) | -23% | 11µM* | -2% | -20% | -25%
N#Cc1nc(-c2ccccc2)cc(-c2ccccc2)n1 | . | . | . | . | -7%
COc1ccc(CC(=O)Nc2ccc3nc(Nc4cccc(Cl)c4)cc(C)c3c2)cc1OC | . | ? | -7% | -2% | -59%
C=C1C=C(C(F)F)n2ncc(C(=O)NCCc3ccc(Cl)cc3)c2N1 | . | . | . | . | 2%
COc1ccc(OC)c(NC(=O)c2cc(C3CC3)nc3c2c(C)nn3-c2ccc(C)cc2)c1 | . | -9% | . | 6% | .
COc1ccc(S(=O)(=O)N(CC(=O)Nc2cc(C)ccc2OC)Cc2ccccc2)cc1 | . | ? | . | 1% | .
Cn1cc([N+](=O)[O-])c(C(=O)Nc2ccc(-c3nc4ccccc4[nH]3)cc2)n1 | 1% | 6% | 8% | 8% | 7.9µM*
COc1cccc(N2CCN(c3ncnc4c3[nH]c3ccc(F)cc34)CC2C)c1 (stereo not given) | -57% | ? | -54% | 3.2µM* | -83%
Cc1ccc(NC(=O)Nc2cc(C(F)(F)F)c[nH]c2=O)cc1 | ? | 10µM* | 11% | -11% | -4%
CC(C)(C)C(=O)OCOP(=O)(COCCn1cnc2c(N)ncnc21)OCOC(=O)C(C)(C)C | . | . | 21% | . | .
SMILES | Integrin act MD | GLP-1R inv ag | GLP-1R agonist | GLP1R cytotox | BRCA1 expr up
CCCCOc1ccc(Cn2c(=O)sc3ccccc32)cc1 | . | 11µM* | . | 26% | .
O=C(Nc1ccccc1F)c1ccc(Br)o1 | 9% | 0% | 8% | -1% | 11%
Cc1ccccc1OCc1nc2ccccc2c(=O)n1/N=C/c1c[nH]c2ccccc12 | -26% | ? | 1% | ? | -92%
CCCC(NC(=S)NCC1CCCO1)C12CC3CC(CC(C3)C1)C2 (stereo not given) | 10% | 5.6µM* | 13% | ? | -37%
Cc1ncoc1C(=O)NC1CCCc2c1cnn2-c1ccc(C(C)(C)C)cc1 (stereo not given) | -45% | 5µM* | 5% | 11% | -63%
CCCCSc1n[nH]c(=S)c2nc[nH]c12 | 0% | -18% | 3% | ? | 39%
O=C(OCCN1C(=O)c2cccc3c(N4CCOCC4)ccc(c23)C1=O)c1ccc(Cl)cc1Cl | -22% | 1.3µM* | -9% | i | -73%
C=CCc1cccc(/C=N/NC(=O)CCCNc2ccc(C)cc2)c1O | -43% | 10µM* | 3% | ? | -96%
Cc1nc(SCc2cccc(C(=O)O)c2)nc2c1CCCC2 | 1% | 8.9µM* | -1% | 0% | -67%
COc1ccc(OCC(=O)Nc2c(C(=O)N(CCN(C)C)Cc3ccco3)oc3ccccc23)cc1 | -48% | 7.9µM* | 5% | 10% | -29%
COc1cc(/C=C2/C(=O)NN(c3cccc(Cl)c3)C2=O)cc(OC)c1O | -6% | 2.8µM* | -1% | -11% | 0%
O=C(CN1CCSc2ccccc21)N1CCN(c2cccc(Cl)c2)CC1 | . | -15% | 12% | 5% | -15%
COc1ccc(-c2coc3c(C(=O)NCc4ccco4)cccc23)c(C)c1 | . | 4.5µM* | -2% | -7% | -25%
CNc1ccc(/C=C\CCCO)cn1 | . | 22% | -1% | -4% | 10µM*
COC(=O)c1scc(-c2ccc(C)cc2)c1S(=O)(=O)N1CCN(c2ccccc2)CC1 | . | ? | . | 19% | .
COc1cc(CN2CCCC(C(=O)c3ccc4c5c(cccc35)CC4)C2)cc(OC)c1O (stereo not given) | -65% | 11µM* | 4% | -16% | -30%
COc1ccc(Cl)cc1NC(=O)CN1C(=O)C(C)(C)c2cc(S(=O)(=O)N3CCCCC3)ccc21 | . | 11µM* | . | -20% | .
CC(C)(C)c1cc(C(C)(C)C)c2oc(=O)c(-c3nc4ccccc4[nH]3)cc2c1 | . | -7% | . | 33% | .
CC(C)c1ccc(NC2CCCN(C(=O)c3ccsc3)C2)cc1 (stereo not given) | -21% | 10µM* | -1% | 21% | 6%
Cc1nn(-c2ccc(C(F)(F)F)cn2)c(C)c1Oc1ccccc1O | -4% | 7.9µM* | -1% | -30% | -1%
CC(=O)ON(C(C)=O)c1ccc(/C=C2\C=Cc3ccccc32)cc1 | . | . | . | . | 71%
CCCCCN(CCCCC)c1ccc(/C=C/c2ccnc3ccccc23)cc1 | . | . | . | . | -8%

From PubChem BioAssay
